# Compounds with a hit are over-represented: about 7.5% of the library has one in this group of screens.
# NPC1 prom act: activates the NPC1 promoter. Potency, µM (doses to about 9.22 µM), without a hit: top-dose activation, hits mostly activators. 2.4% of 320,000 active. Huh7 NPC1 promoter luciferase reporter, 24 h; further: % of control where 0% means no effect; nearly all actives have a fitted effect of over 60% in size
#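 Luminescence read-out of NPC1 promoter-driven luciferase in stably transfected Huh7 cells; compounds delivered in DMSO and left 24 h at 37C, 5% CO2, qHTS titration format.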
# ELG1 genotox: induces genotoxicity in HEK293T cells with luciferase-tagged ELG1 | HEK293T ELG1-luciferase reporter, luminescence, 16 h | Potency, µM (highest dose often 46 µM), for inactives: at the top dose activity change, positive = activation, hits mostly activators | 1.3% of 330,000 active | AID 504466; further: % of control where 0% means no effect; nearly all actives have a fitted effect of over 60% in size
#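 ELG1-luciferase HEK293T cells, 2,000/well; compound pinned in; 16 hr, 37 °C, 5% CO2; ONE-Glo, 30 min RT; luminescence on CCD imager.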
# KinaseGlo FLuc: Kinase-Glo luciferase inhibition (counter-screen); Q27757; Kinase-Glo luciferase, ATP luminescence, 8 min; Potency, µM (series often up to 38.3 µM), inactives show at the highest dose activity change, negative = inhibition, most hits filed as inhibitors; 0.28% of 200,000 active; AID 1379; further: on the % scale 0 is the no-effect control and ±100 the full control effect; nearly all actives have a fitted effect of over 60% in size
#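 Luminescence was the read-out, taken after 8-minute incubation at ambient temperature. Luciferase turned over luciferin with 10 uM ATP in imidazole pH 7.2 buffer containing KCl, MgCl2, Tween 20 and BSA.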
# Rab9 promoter act: activators of Rab9 promoter. Huh7 Rab9 promoter-luciferase reporter, luminescence, 24 h. Potency, µM (series often up to 9.22 µM), for inactives: top-dose activation, negative = inhibition, most hits filed as activators. 2.8% of 320,000 active. AID 485297; further: % of control where 0% means no effect; nearly all actives have a fitted effect of over 60% in size
#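 Cells were plated at 1500 per well in reduced-serum medium with 10% FBS and left 2 h. Compound in DMSO was then added for 24 h at 37 °C. Reporter signal was read by luminescence after 10 min with luciferase detection reagent.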
# FLuc counter: counter-screen for miR-21 project: firefly luciferase inhibitors or activators. Potency, µM (series often up to 57.5 µM), without a hit: at the highest dose activity change, negative = inhibition, usual class: inhibitors. 6.9% of 360,000 active. purified FLuc, Km substrates, luminescence inhibition. AID 588342;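 further: plate controls were vehicle for no effect and reference inhibitor for full effect; nearly all actives have a fitted effect of over 55% in size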
# Target sequence (P08659 whole entry, looked up): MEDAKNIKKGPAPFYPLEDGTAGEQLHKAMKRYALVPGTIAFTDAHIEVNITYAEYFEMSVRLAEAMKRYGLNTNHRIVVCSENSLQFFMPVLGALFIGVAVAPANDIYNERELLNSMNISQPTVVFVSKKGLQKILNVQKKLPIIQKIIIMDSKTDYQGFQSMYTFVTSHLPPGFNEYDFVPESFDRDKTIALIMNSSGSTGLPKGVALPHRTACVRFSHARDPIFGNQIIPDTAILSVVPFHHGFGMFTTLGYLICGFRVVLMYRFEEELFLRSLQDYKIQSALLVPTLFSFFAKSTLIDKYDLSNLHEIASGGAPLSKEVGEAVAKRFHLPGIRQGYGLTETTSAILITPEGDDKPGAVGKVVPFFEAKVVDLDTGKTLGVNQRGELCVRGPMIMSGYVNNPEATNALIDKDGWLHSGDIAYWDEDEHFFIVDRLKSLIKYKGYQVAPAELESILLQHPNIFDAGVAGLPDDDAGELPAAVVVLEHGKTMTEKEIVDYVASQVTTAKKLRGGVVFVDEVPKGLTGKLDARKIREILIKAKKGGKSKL
#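 Biochemical qHTS of compounds, final roughly 60 µM downward over six points, against 10 nM purified firefly luciferase using Km concentrations of substrates (10 uM D-luciferin, 10 uM ATP) in Tris acetate pH 7.5 buffer; luminescence output.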
# SMN2 splice enh: SMN2 splice variant enhancement; HEK293 SMN2-luciferase splicing reporter, luminescence, 30-36 h; Potency, µM (highest dose often 46.1 µM), inactives show at the highest dose activity change, positive = activation, actives largely listed as activators; 2.8% of 210,000 active; AID 1458; further: % of control where 0% means no effect; nearly all actives have a fitted effect of over 55% in size
#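 qHTS luciferase splicing reporter: luminescence rises when SMN2 exon 7 is included in transfected HEK293 cells. Compound exposure lasted 30-36 h at 37C, with 4.5 mM final sodium butyrate as control, followed by a ONE-Glo read.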
# * hit, by the source's call; ? = inconclusive; . = not tested or not shown; [ ] = remark or other dose. The call rests on the fitted dose curve; in most records, active means well fitted curve in the direction sought with a large enough effect; inconclusive means small, poorly fitted or top-dose-only effect, or another doubt; inactive means no such curve, though single readings can be large; an effect the other way counts as inactive or inconclusive. Potency means the concentration at half of the fitted maximal effect.
SMILES,NPC1 prom act,ELG1 genotox,KinaseGlo FLuc,Rab9 promoter act,FLuc counter,SMN2 splice enh
O=C(Nc1cccc(NC(=O)c2cccs2)c1)c1ccco1,9%,0%,0%,-1%,?,?
Oc1ccc(/C=N/Nc2ncc(Cl)cc2Cl)cc1,15%,?,.,13%,?,.
Cc1ccn2c(c1)nc(=O)c1cc(S(=O)(=O)N3CCC(C)CC3)c(Cl)cc12,.,.,.,.,-1%,6%
COc1ccc(OC)c(NC(=O)CN(C)S(=O)(=O)c2ccc(C(=O)N3CCOCC3)s2)c1,.,.,.,.,0%,.
S=C(Nc1ccc(Oc2ccccc2)cc1)NC1CCCC1,2%,0%,6%,-6%,?,?
CCC(=O)Nc1ccc(N2CCN(C(=O)c3ccco3)CC2)c(Cl)c1,-3%,-3%,.,-4%,-1%,.
COC(=O)c1oc2nc(C)cc(C)c2c1N,1%,4%,3%,-2%,1%[2.3 µM],18%
CCOc1ccc(NC(=O)c2ccc(-c3cccc(Cl)c3C)o2)cc1,.,.,.,.,-17%,8%
NS(=O)(=O)c1ccc(NC(=S)N2CCN(C(=O)C3CCCO3)CC2)cc1 (stereo unspecified),16%,-13%,.,0%,4.8µM*,.
Cc1ccc(C(=O)c2coc3c2C(=O)C(=O)c2ccccc2-3)cc1,15%,14µM*,-5%,20%,?,-14%
O=C(Nc1cccc([N+](=O)[O-])c1)c1ccc2ccccc2c1O,?,15%,.,?,0.67µM*,.
COc1ccc(/C=C/C(=O)Nc2ccc(OC)cc2[N+](=O)[O-])cc1,-3%,5%,0%,1%,-3%,2%
CCOc1ccc(N(Cc2ccc(C(=O)O)cc2)S(=O)(=O)c2ccc(C)cc2)cc1,-3%,?,.,10%,2%,.
CCc1cc2c(Sc3nc4ccccc4s3)ncnc2s1,-23%,0%,-2%,-2%[1.84 µM],11µM*,.
Cc1ccc(S(=O)(=O)C(CNC(=O)c2ccccc2F)c2cccs2)cc1 (stereo unspecified),.,.,.,.,-12%,.
COc1cc(C(=O)OC(C)CN2CCCCC2)cc(OC)c1OC (stereo unspecified),-5%,0%,.,5%,0%,.
C/C(=N\OCC(=O)Nc1ccc2c(c1)OCCO2)c1ccc2c(c1)OCCO2,2%,1%,.,5%,19µM*,.
CCOC(=O)c1cc2c(C)n(-c3ccc(OCC)cc3)c(C)c2ccc1=O,1%,-9%,-1%,-4%,17µM*,-32%
COc1ccc(-n2nc(C(=O)NCC(=O)Nc3cc(OC)c(OC)c(OC)c3)c3ccccc3c2=O)cc1OC,-5%,-9%,.,-2%,-1%,.
CCOC(=O)C1CCN(S(=O)(=O)c2ccc3oc(=O)ccc3c2)CC1,2%,1%,.,-1%,2%,.
CCOC(=O)C(=NC1CCS(=O)(=O)C1)NNc1ccccc1Cl (stereo unspecified),1%,3%,.,1%,17µM*,.
O=[N+]([O-])c1ccc2[nH]c(O)c(N=Nc3ccc(F)cc3)c2c1,11%,0%,.,-2%,0%,.
Cc1ccc(NC(=O)CSc2nc3ccccc3nc2Cc2ccccc2)c(C)c1,.,.,.,.,-2%,.
COc1ccc(C(=O)Oc2cc(/C=N/NC(N)=S)ccc2OC)cc1,-5%,2%,-7%,-6%,-13%,9%
N/C(=N\OC(=O)c1cccs1)c1cccc([N+](=O)[O-])c1,21%,?,-5%,26%,3.4µM*,20%
SMILES,NPC1 prom act,ELG1 genotox,KinaseGlo FLuc,Rab9 promoter act,FLuc counter,SMN2 splice enh
OC[C@H](S)CS,.,.,-6%[7.66 µM],.,.,-2%[9.22 µM]
COc1cccc(CNCCSc2nnnn2C)c1OCc1ccccc1F,.,.,.,.,-7%,-22%
COc1cc2c(cc1NC(=O)C1CCCO1)oc1ccccc12 (stereo unspecified),4µM*,4.6µM*,2%,3.5µM*,6µM*,25µM*
O=C(Nc1ccc2c(c1)OCO2)c1cc(-c2ccc(Cl)cc2)on1,.,.,.,.,-1%,9%
CCOC(=O)c1ccc(-c2ccc(/C=N/NC(=O)Cc3nnc(N)s3)o2)cc1,2.5µM*,14%,.,3.2µM*,?,.
COc1ccc(-n2nc3ccc(NS(C)(=O)=O)cc3n2)cc1Cl,?,16µM*,0%,25%,3.4µM*,25%
COC(=O)c1ccccc1NC(=O)c1ccc2c(c1)OCCCO2,?,?,.,2µM*,19µM*,.
CC(=O)c1ccc(OCc2cc(C(=O)N3CCOCC3)no2)cc1,?,?,.,?,17µM*,.
CCOC(=O)c1cccc(NC(=O)CN2C(=O)CC(C)(C)Sc3ccccc32)c1,.,.,.,.,-18%,1%
CC(=O)Nc1nc(C)c(-c2csc(Nc3ccccn3)n2)s1,3.5µM*,8%,-7%,1.6µM*,11µM*,13µM*
Cc1cccc(NC(=O)c2ccc3c(c2)OCCO3)c1C,-45%,?,.,3.2µM*,15µM*,.
CCOC(=O)CSc1nnc(NC(=O)c2ccc3c(c2)OCO3)s1,-6%,19%,.,10%,1.1µM*,.
Cc1cc(C)c(NC(=O)Cn2c(=O)n(CCc3ccccc3)c(=O)c3ccccc32)c(C)c1,.,.,.,.,6%,5%
Cc1ccc(-n2nc3c(=O)n(C(C)C(=O)NCc4ccc(OC(C)C)cc4)nc(C)c3c2C)cc1 (stereo unspecified),.,.,.,.,-16%,.
O=C(Nc1ccc2nc(SCCOc3ccccc3)sc2c1)c1cccs1,.,.,.,.,3%,.
Cc1cc(C)cc(Nc2ncc3c(n2)CCCC3=O)c1,4µM*,?,-2%,4µM*,3.4µM*,2.5µM*
Cn1nc(C(=O)Nc2nc3ccc(S(C)(=O)=O)cc3s2)ccc1=O,0%,11%,?,-1%,11µM*,-2%
Cc1ccc(C2C(=O)N(C3CCCCCC3)CC(=O)N2C(C)C)cc1 (stereo unspecified),.,.,.,.,4%,.
O=C(Nc1ccccc1O)c1ccc(NC(=O)C2CC2)cc1,3.5µM*,21µM*,.,2.8µM*,12µM*,.
CSC1=NSC2=NC(=O)/C(=C\c3coc4ccccc4c3=O)C(=N)N12,-5%,-1%,0%,2%,-18%,0%
Cc1cc(NC(=O)CSCC(=O)OCC(=O)c2cccc(Br)c2)no1,-3%,3%,.,0%,-1%,.
O=S(=O)(N1CCCCC1)N1CCN(c2ccc(F)cc2)CC1,-2%,-5%,1%,-1%,-1%,11%
